Assay results published in PubChem BioAssay AID624483 (NMMLSC, 2012).
About 11,000 (3.1%) of roughly 360,000 compounds were called active. Roughly 2% stayed inconclusive and do not appear here. Rule as the data show it: active = fluorescence intensity above about 16000; inconclusive = no clear call, values can overlap the other calls; inactive = below that. The sample as a whole holds a higher share of actives than the screen did.

Experiment: counter-screen for toxin protease inhibitors: compound fluorescence, primary screen, artefact control for toxin protease inhibitor project, biochemical, multiplex microsphere, HTS (AID 624483)
Conditions: compound autofluorescence counterscreen, microsphere flow cytometry; stronger effect = higher value
With `Brc1cc(Br)c(Oc2cc(Br)c(Br)cc2Br)cc1Br` the fluorescence intensity was 5260 (inactive). For `CC1C(=O)N(Cc2cn(Cc3ccco3)nn2)CCS(=O)(=O)N1Cc1ccc(-c2cccc(CO)c2)cc1` (configuration not stated), the fluorescence intensity was 3680 (inactive). In the case of `CC(=O)Nc1ccc(S(=O)(=O)N2CCC(NC(=O)c3ccccc3)CC2)cc1`, the fluorescence intensity is reported as 3580 (inactive). For `Cc1nc(C)c(C(=O)Nc2ccc(C)c(F)c2)o1`, the fluorescence intensity was 20400 (active). With `COC(=O)[C@@]1(Cc2ccc(F)cc2)[C@H]2c3cc(C(=O)N(C)C)n(CCc4c[nH]c5ccc(OC)cc45)c3C[C@H]2CN1C(=O)c1ccccc1` the fluorescence intensity was 6230 (inactive). For `CC(C)(CCl)C(=O)Nc1ccc(Sc2ccc(F)cc2)cc1`, the fluorescence intensity was 20700 (active). For `COC(=O)c1nc2n(n1)C(c1ccc([N+](=O)[O-])cc1)C(C(=O)Nc1ccc(Cl)cc1)=C(C)N2` (configuration not stated), the fluorescence intensity was 2390 (inactive). In the case of `CN(C(=O)CN1CCN(c2cc(-c3ccc(OCc4ccccc4)cc3)ncn2)CC1)c1ccccc1`, the fluorescence intensity is reported as 2960 (inactive). With `Cn1c(=O)[nH]c(=O)c2c1[nH]c(=S)n2Cc1ccccc1` the fluorescence intensity was 5200 (inactive). With `Cc1nc(SC(C)C)[nH]c(=O)c1Cc1ccccc1` the fluorescence intensity was 23800 (active). With `COc1ccc(-c2cc(=O)oc3cc(OC(C)C(=O)NCC4CCC(C(=O)O)CC4)ccc23)cc1` (configuration not stated) the fluorescence intensity was 6030 (inactive). In the case of `CC1=C(C(=O)N(C)C)CC(CC(=O)NCCN2CCOCC2)C(=O)N1Cc1ccccc1` (configuration not stated), the fluorescence intensity is reported as 3750 (inactive). In the case of `COC(=O)c1sccc1NC(=O)c1ccc(Cl)cc1`, the fluorescence intensity is reported as 2980 (inactive). In the case of `Cn1ncc(Br)c1C(=O)NCc1cccs1`, the fluorescence intensity is reported as 23700 (active). With `Cc1ccc2[nH]c3c(=O)n(CC(=O)NCCc4ccc(Cl)cc4)ncc3c2c1` the fluorescence intensity was 5710 (inactive). In the case of `CC(C)CNC(=S)NNC(=O)c1nn(C)cc1Cl`, the fluorescence intensity is reported as 8820 (inactive). In the case of `COc1ccc(-c2nc3ccc(Br)cn3c2Cc2ccc(C)cc2)cc1OC`, the fluorescence intensity is reported as 4350 (inactive). For `Cc1cccc(NC(=O)c2ccc3nsnc3c2)c1C`, the fluorescence intensity was 2560 (inactive). For `COC(=O)Cc1nc2c(N)nc(N)nc2[nH]c1=O`, the fluorescence intensity was 4130 (inactive). For `CCCCCc1c(Cc2ccccc2)ncn1CCc1ccccc1OC`, the fluorescence intensity was 4640 (inactive). For `Cc1ccccc1C(=O)NNC(=O)CN1C(=O)c2ccccc2C1=O`, the fluorescence intensity was 2780 (inactive). In the case of `COc1cccc(C(=O)NNC(=O)/C=C/c2ccccc2)c1`, the fluorescence intensity is reported as 6790 (inactive). With `Brc1ccc(C2=CC(c3ccco3)n3ncnc3N2)cc1` (configuration not stated) the fluorescence intensity was 9350 (inactive). For `Cc1ccc(NC(=O)CNCc2ccccn2)cc1S(=O)(=O)N(C)C`, the fluorescence intensity was 4460 (inactive). In the case of `COc1cccc(Cn2cc(/C=N/NC(=O)c3cc(O)cc(O)c3)c3ccccc32)c1`, the fluorescence intensity is reported as 5960 (inactive). In the case of `COc1ccccc1C1CC(=O)n2c(nc(-c3ccccc3)c2-c2ccccc2)S1` (configuration not stated), the fluorescence intensity is reported as 1950 (inactive). For `Cc1cc(N2CCN(Cc3ccc4c(c3)OCO4)CC2)n2ncnc2n1`, the fluorescence intensity was 21200 (active). With `CC(C)N1CCC(=NNc2ccc([N+](=O)[O-])cc2S(=O)(=O)N2CCOCC2)CC1` the fluorescence intensity was 3480 (inactive). With `C=CCn1c(SCn2nnc3ccccc3c2=O)nnc1-c1ccc(Cl)cc1` the fluorescence intensity was 15200 (inactive). With `CCCNC(=O)C1(C)CCN(C(=O)c2cc(F)ccc2C)C1` (configuration not stated) the fluorescence intensity was 3600 (inactive). For `COCCCNC(=S)NCCNc1nc2cc(C)c(C)cc2cc1C#N`, the fluorescence intensity was 4720 (inactive). For `CC1=C(C(N)=O)C(c2ccc(F)cc2)n2nc(CCCO)nc2N1` (configuration not stated), the fluorescence intensity was 3660 (inactive). In the case of `CC(C)C(=O)N1c2ccccc2NC2=C(C(=O)CCC2)C1c1ccc(N(C)C)cc1` (configuration not stated), the fluorescence intensity is reported as 3590 (inactive). For `OC(c1ccc(Cl)c(F)c1)c1ncc(-c2ccccc2Cl)[nH]1` (configuration not stated), the fluorescence intensity was 3970 (inactive). In the case of `COc1ncnc2sc3c(c12)CCCC3`, the fluorescence intensity is reported as 23600 (active). For `CC(c1ccco1)N(C(=O)Nc1ccccc1)C1CCCCC1` (configuration not stated), the fluorescence intensity was 20500 (active). In the case of `C=CCn1c(SCC(=O)NCC2CCCO2)nc2sc(C)c(C)c2c1=O` (configuration not stated), the fluorescence intensity is reported as 5940 (inactive). With `CC(C)(C)c1ccc(S(=O)(=O)NC(=O)C2(C)CCN2C(=O)CC2CC2)cc1` (configuration not stated) the fluorescence intensity was 4180 (inactive). With `O=C(Nc1ccc(S(=O)(=O)N2CCc3ccccc3C2)cc1)c1ccccc1` the fluorescence intensity was 22600 (active). For `Cn1c(=O)[nH]c(=O)c2c1nc(Br)n2CCCCSc1nc2ccccc2o1`, the fluorescence intensity was 24200 (active). With `CCNC(=S)Nc1ccc2c(c1)c(=O)n(C)n2Cc1ccc(Cl)cc1` the fluorescence intensity was 3690 (inactive). For `COC(=O)c1sc(NC(=O)c2csc3c2CCCC3)nc1C`, the fluorescence intensity was 19100 (active). In the case of `Cc1nn(Cc2ccc(C(=O)N3N=C(C(F)F)CC3(O)C(F)F)cc2)c(C)c1[N+](=O)[O-]` (configuration not stated), the fluorescence intensity is reported as 20600 (active). For `CC=CCn1c(SCCCc2ccccc2)nc2c1c(=O)[nH]c(=O)n2C`, the fluorescence intensity was 3020 (inactive). For `C/C(=N/NC(=O)c1ccncc1)c1ccc2c(c1)OCO2`, the fluorescence intensity was 3750 (inactive). In the case of `Cc1cccc(NC(=O)C2CCN(C(=O)NC3CCCCC3)CC2)c1`, the fluorescence intensity is reported as 3730 (inactive). For `Cn1c(=O)c2c(nc(NCCNC(=O)c3ccco3)n2Cc2ccccc2F)n(C)c1=O`, the fluorescence intensity was 5330 (inactive). In the case of `CCOc1cc(S(=O)(=O)NC2CC(C)(C)NC(C)(C)C2)ccc1F`, the fluorescence intensity is reported as 4220 (inactive). In the case of `C[C@@H]1CN([C@@H](C)CO)C(=O)c2c(c3ccccc3n2C)-c2ccccc2CO[C@H]1CN(C)C(=O)C1CC1`, the fluorescence intensity is reported as 3570 (inactive). With `COc1ccc(CN2CN(C(C)C)CSC2=S)cc1` the fluorescence intensity was 24500 (active). For `CCN1C(=O)[C@H]2[C@@H](c3ccc(C(F)(F)F)cc3)N[C@]3(CCCN(Cc4ccc(Br)cc4)C3=O)[C@H]2C1=O`, the fluorescence intensity was 3620 (inactive). For `O=C1c2ccccc2C(c2nc3ccccc3[nH]2)N1c1ccccc1` (configuration not stated), the fluorescence intensity was 6040 (inactive). With `S=c1[nH]nc(CSCc2ccc(Cl)cc2Cl)n1-c1ccccc1` the fluorescence intensity was 22300 (active). For `O=C(c1cc(COc2ccc(F)cc2F)on1)N1CCOCC1`, the fluorescence intensity was 6230 (inactive). In the case of `Cc1ccc(S(=O)(=O)N(CC(=O)NCCSC2CCCCC2)c2ccccc2F)cc1`, the fluorescence intensity is reported as 7650 (inactive). For `CC(=O)Nc1ccc(NC(=O)CCCNC(=O)c2ccc(Cl)cc2)cc1`, the fluorescence intensity was 5820 (inactive). In the case of `CCc1ccc2nc(Nc3ncc(C(C)=O)c(C)n3)nc(C)c2c1`, the fluorescence intensity is reported as 3620 (inactive). In the case of `CS(=O)(=O)N(CC(=O)N1CCN(c2cccc(Cl)c2)CC1)c1ccccc1`, the fluorescence intensity is reported as 9910 (inactive). In the case of `COc1ccc(C2C(C#N)=C(N)Oc3n[nH]c(C)c32)cc1CN1CCN(c2ccc(F)cc2)CC1` (configuration not stated), the fluorescence intensity is reported as 24200 (active). For `CCOC(=O)C1=C(c2ccccc2)NC(=O)NC1c1cc(OCC)c(O)c([N+](=O)[O-])c1` (configuration not stated), the fluorescence intensity was 3560 (inactive). In the case of `CCOC(=O)c1ccc(NC(=O)c2ccc(NC(=O)C3CCCO3)cc2)cc1` (configuration not stated), the fluorescence intensity is reported as 3420 (inactive). For `CC1Cc2ccccc2N1C(=O)Cn1cnc2ccccc2c1=O` (configuration not stated), the fluorescence intensity was 3200 (inactive). For `CCCS(=O)(=O)Nc1c(C(=O)O)[nH]c2ccccc12`, the fluorescence intensity was 10100 (inactive). For `N=C1c2ccccc2-c2ccccc21`, the fluorescence intensity was 3590 (inactive). With `Cc1cc(C(=O)N2CCN(c3ccccn3)CC2)c(C)o1` the fluorescence intensity was 21600 (active). With `Cc1ccc(CNC(=O)c2cc(-c3ccccc3C)n(CC3CC(c4cccc([N+](=O)[O-])c4)=NO3)n2)cc1` (configuration not stated) the fluorescence intensity was 4220 (inactive). For `Cc1nc2c(OCc3ccc(Cl)cc3Cl)cccn2c1N(C)CC1CC1`, the fluorescence intensity was 3540 (inactive). In the case of `CCN(CC)CCNc1nc(-c2ccc(OC(F)F)cc2)c(C)s1`, the fluorescence intensity is reported as 4700 (inactive). For `CC1(C(=O)O)CCN1C(=O)/C=C/c1ccccc1` (configuration not stated), the fluorescence intensity was 3910 (inactive). For `COC(=O)C1[C@H]2SC(C)(C)C(C(=O)OC)N2C(=O)N1Cc1nc2ccccc2s1` (some centres not stated), the fluorescence intensity was 3920 (inactive). For `CCn1c(CC(=O)Nc2ccccc2)nnc1SCC(=O)N1CCOCC1`, the fluorescence intensity was 6500 (inactive). For `O=C(NCCCN1CCOCC1)c1cc(-c2cccc(O)c2)on1`, the fluorescence intensity was 2910 (inactive). With `CC(C)(C)c1nnc(N/N=C/c2ccc(O)cc2)n(N)c1=O` the fluorescence intensity was 9530 (inactive). With `Cc1cccc(N(CC(=O)N2CCOCC2)S(C)(=O)=O)c1` the fluorescence intensity was 8740 (inactive). With `Cc1ccc(CNC(=O)CCNS(=O)(=O)c2ccc(Br)s2)cc1` the fluorescence intensity was 3440 (inactive). With `COc1ccccc1CCNC(=O)c1cnccn1` the fluorescence intensity was 16600 (active). In the case of `COCCOC(=O)C1=C(C)NC(=O)NC1c1cc2c(cc1Br)OCO2` (configuration not stated), the fluorescence intensity is reported as 3890 (inactive). In the case of `Cc1ccc2c(=O)cc(C(=O)NCCc3ccc(S(N)(=O)=O)cc3)oc2c1C`, the fluorescence intensity is reported as 3650 (inactive). For `CCc1nc2ccc(C(=O)NC3CCN(Cc4ccccc4)CC3)cn2c1N(C)CCN1CCOCC1`, the fluorescence intensity was 3530 (inactive). For `CC1CCCN(S(=O)(=O)c2ccc(-c3ccc(=O)[nH]n3)o2)C1` (configuration not stated), the fluorescence intensity was 5950 (inactive). With `Cc1ccc(Cn2cc(CN3CC(N4CCN(C)CC4)CS3(=O)=O)nn2)cc1` (configuration not stated) the fluorescence intensity was 5630 (inactive). In the case of `CCCCc1nc2ccc(F)cc2cc1C`, the fluorescence intensity is reported as 6420 (inactive). For `CC(=O)N1C[C@@H](CO)[C@@H](N(C)C(=O)c2ccco2)C[C@H]1c1ccccc1`, the fluorescence intensity was 6130 (inactive). With `COc1ccc([C@H]2CC(=O)C[C@@H](CCn3cc(CC4CCCC4)nn3)O2)cc1` the fluorescence intensity was 5900 (inactive). With `O=C(C1CCCO1)N(Cc1ccccc1)c1ccccc1` (configuration not stated) the fluorescence intensity was 16100 (active). For `OC1CCCN(c2ncnc3c2nnn3Cc2c(F)cccc2Cl)C1` (configuration not stated), the fluorescence intensity was 4220 (inactive). For `O=C(O)c1ccc(COCC(F)(F)F)cc1`, the fluorescence intensity was 16300 (active). In the case of `CCOc1ccc(-c2n[nH]c(=S)n2/N=C/c2cc3c(cc2[N+](=O)[O-])OCO3)cc1`, the fluorescence intensity is reported as 7340 (inactive). In the case of `COc1ccc(NC(=O)CN(Cc2ccccc2)S(C)(=O)=O)cc1OC`, the fluorescence intensity is reported as 2130 (inactive). For `Cc1cccc(N2CCN(c3ccc(C(N)=O)cc3[N+](=O)[O-])CC2)c1C`, the fluorescence intensity was 4080 (inactive). In the case of `O=C(CSc1nc2cccc(F)c2c(=O)n1-c1ccccc1)Nc1ccc2c(c1)CCC2`, the fluorescence intensity is reported as 4620 (inactive). With `O=C(c1c(F)cccc1F)N1CCN(S(=O)(=O)c2ccc3c(c2)OCCO3)CC1` the fluorescence intensity was 4100 (inactive). For `CCOc1ccc(NC(=O)c2ccc(NC(=O)C3CCCO3)cc2)cc1` (configuration not stated), the fluorescence intensity was 5940 (inactive). For `CCOc1ccc(NC(=O)Nc2ccc(N(C)C(C)=O)cc2)cc1`, the fluorescence intensity was 4350 (inactive). With `CC1CC(C)CN(C(=O)CSc2nnc(CSc3ncccn3)n2C)C1` (configuration not stated) the fluorescence intensity was 4260 (inactive). For `CC(=O)Nc1ccc(-c2ccnc3c2CC(C(=O)NC(C)C)O3)cc1` (configuration not stated), the fluorescence intensity was 3750 (inactive). With `O=C(NC1CCCC1)C1c2ccccc2OCC(=O)N1Cc1ccccc1` (configuration not stated) the fluorescence intensity was 5910 (inactive).
